Screen size: about 1,100 compounds; about 350 (32%) were called active. No rule for the calls is given here. These entries were drawn from the full list. A call without a number means that no potency is given here. Potency and affinity values are given separately.
test: viability loss in CEM21 cells – cell-based, CellTiter-Glo luminescence, cherry-picked, cytotoxicity control for viral fusion inhibitor project, dose response (AID 652042); conditions: CellTiter-Glo ATP luminescence, 24 h; series mostly up to 35 µM

Compound	activity change, negative = cytotoxicity
COC(=O)[C@@]1(C)[C@H]2C(=O)N(Cc3ccccc3)C(=O)[C@H]2[C@H]2CN=C(SCc3ccc(Cl)cc3)N21	inactive
CCN1C(=O)[C@H]2[C@@H](c3ccc(C)cc3)N3C(=O)N(c4cccc(Cl)c4)C(=O)[C@@]3(CC)[C@H]2C1=O	inactive
CS(=O)(=O)N(Cc1ccc(Cl)cc1)c1ccc(C(=O)NCCSc2ccccn2)cc1	inactive
CC(=O)c1c(C)[nH]c(C(=O)OCCCCN2C(=O)c3ccccc3C2=O)c1C	inactive
CCCC(=O)Nc1ccc2c(c1)OC[C@H](C)N(C(=O)CN(C)C)C[C@@H](C)[C@H](OC)CN(C)C2=O	inactive
CO[C@H]1CN(C)C(=O)c2ccc(NC(=O)C3CC3)cc2OC[C@@H](C)N(C(C)=O)C[C@@H]1C	inactive
CCC(=O)Nc1ccc2c(c1)C(=O)N(C)C[C@@H](OC)[C@H](C)CN(C(=O)CC)[C@@H](C)CO2	inactive
CO[C@H]1CN(C)C(=O)c2ccc(NC(=O)Nc3cccc(F)c3)cc2OC[C@@H](C)N(C(C)=O)C[C@H]1C	inactive
CO[C@H]1CN(C)C(=O)c2cc(NC(=O)C3CCOCC3)ccc2OC[C@H](C)N(Cc2nccs2)C[C@H]1C	inactive
COCC(=O)N1C[C@@H](C)[C@H](OC)CN(C)C(=O)c2ccc(NC(=O)c3ccc(OC)cc3)cc2OC[C@@H]1C	inactive
CCN(CC)S(=O)(=O)c1ccc(N2CCCC2)c(NC(=O)Cc2cc(OC)c(OC)c(OC)c2)c1	inactive
O=C(c1cccc(S(=O)(=O)N2CCN(c3ccccc3)CC2)c1)N1CCCC(C(F)(F)F)C1 (stereo unspecified)	inactive
O=C1CCCCC1Sc1nnc(-c2ccc3c(c2)OCO3)o1 (stereo unspecified)	inactive
O=C(CN1C(=O)c2ccccc2S1(=O)=O)c1ccc2c(c1)OCCO2	inactive
Cc1ccccc1S(=O)(=O)NC(=O)C1(C)CCN1C(=O)CCc1ccc(Cl)cc1Cl (stereo unspecified)	inactive
COc1ccc([C@@H]2[C@@H]3C(=O)N(C(C)(C)C)C(=O)[C@@H]3[C@]3(CC(C)C)C(=O)N(c4cccc(F)c4)C(=O)N23)cc1	inactive
COc1ccc(-c2cc(C(=O)NNC(=S)NC(=O)c3c(-c4ccccc4)noc3C)[nH]n2)cc1	inactive
Cc1onc(-c2ccccc2)c1C(=O)Nc1ccc(Br)cc1Cl	inactive

Compound	activity change, negative = cytotoxicity
CC1(Cc2ccc(Cl)cc2)C(=O)Nc2ccc(S(=O)(=O)NC3CCCCC3)cc21 (stereo unspecified)	inactive
O=C(Nc1cccn(Cc2c(Cl)cccc2Cl)c1=O)c1ccc(Cl)cc1	inactive
CCCCOc1ccc(S(=O)(=O)Nc2cccnc2)cc1	inactive
CCCNC(=O)C[C@@H]1C[C@H]2c3cc(NC(=O)Cc4ccncc4)ccc3O[C@H]2[C@H](CO)O1	inactive
COc1ccccc1S(=O)(=O)N[C@H]1CC[C@H](CC(=O)N2CCN(C)CC2)O[C@H]1CO	inactive
CC1CCN(S(=O)(=O)c2cc(C(=O)N3CCN(c4ccccc4)CC3)ccc2Br)CC1	inactive
Cc1ccc(C2CC(=O)c3cnc(N4CCc5ccccc5C4)nc3C2)cc1 (stereo unspecified)	inactive
O=C(Cc1ccncc1)N[C@H]1CC[C@@H](CCn2cc(-c3ccccc3F)nn2)O[C@@H]1CO	inactive
CN(C)Cc1cn(CC[C@@H]2CC[C@H](N)[C@H](CO)O2)nn1	inactive
CC[C@@]12C(=O)N(c3ccccc3)C(=O)N1[C@H](c1cccc(C)c1)[C@@H]1C(=O)N(Cc3ccccc3)C(=O)[C@@H]12	inactive
CC(C)(C)NC(=O)C(c1ccccc1)N(Cc1cccs1)C(=O)c1csnn1 (stereo unspecified)	inactive
CC(C)(C)n1nnnc1C(c1cccs1)N(Cc1cccnc1)Cc1ccco1 (stereo unspecified)	inactive
COc1ccc(N2C(=O)N3[C@H](c4ccc(Cl)cc4)[C@@H]4C(=O)N(C5CCCCC5)C(=O)[C@@H]4[C@]3(C)C2=O)cc1	inactive
CCn1ncc(C2=NOC(C(=O)Nc3ccc(C)cc3)C2)c1C (stereo unspecified)	inactive
c1csc(-c2csc3ncnc(NCCCN4CCOCC4)c23)c1	inactive
O=C(C[C@@H]1C[C@@H]2c3cc(NC(=O)C4CCC4)ccc3O[C@@H]2[C@@H](CO)O1)NCC(F)(F)F	inactive
CS(=O)(=O)N1CCc2cc(-c3csc(NC(=O)Cc4cccs4)n3)ccc21	inactive
CCNC(=O)C[C@H]1CC[C@@H]2[C@@H](COc3ccc(NC(=O)Cc4cccs4)cc3C(=O)N2C)O1	inactive
